Experiment [1] in a line: inhibitors of TNFa-induced NFkB p65 translocation, primary screen, imaging, HUVEC, MLSMR starter and 10KST1 sets (AID 438;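 active = inhibition above 20% together with a positive visual image hit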;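 also: compound added about 3h40 before a 20 min TNFalpha stimulation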;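 as to inhibition: signal is the nuclear over cytoplasmic p65 intensity ratio per well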). The note with it: HUVEC TNFa-induced p65 nuclear translocation; cell count: measured here: nuclei count (cytotoxicity indicator), at 2.08 µM; inhibition: at 2 µM, stronger effect = higher value, 0% TNFa-plus-vehicle, 100% no-TNFa wells.
Experiment [2] is described as follows: inhibitors of mutant huntingtin aggregation, primary screen, imaging, exon1htt(103Q)mCFP cells, high-content imaging (AID 483;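 active = visual image review flags a hit and inhibition of aggregation exceeds 20%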;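 also: compound exposure lasted 3 days before fixation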;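 as to nuclei count: percent of the per-plate median nuclei count of sample wells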). To be noted: exon1htt(103Q)mCFP cell line, aggregate imaging, at 2 µM; inhibition of aggregation: stronger effect = higher value; nuclei count: measured here: cell count, toxicity.
A short description of experiment [3]: inhibitors of E-selectin induction by TNFa, primary screen, imaging, HUVEC, immunofluorescence, MLSMR starter and 10KST1 sets (AID 487;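 active = visually confirmed hit in the image check and inhibition above 20%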;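 as to inhibition: signal is fraction of cell area covered by stained E-selectin grains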;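 as to nuclei count: 100% = median nuclei count of all wells on the same plate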). The note with it: HUVEC TNFalpha-induced E-selectin immunofluorescence imaging, at 2 µM; inhibition: stronger effect = higher value; nuclei count: measured here: cell number, toxicity.
A short description of experiment [4]: DUSP6 inhibitors restoring Erk phosphorylation by chemical complementation, primary imaging in DUSP6-transfected HeLa (AID 609;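 active = compounds giving at least 50% inhibition in the cell-based MKP-3 phosphatase rescue imaging test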;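 as to inhibition: phospho-Erk level distribution per well compared with pooled transfected vehicle control wells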). To be noted: HeLa MKP-3 transfected, phospho-Erk imaging KS statistic, at 10 µM, cells stimulated with TPA for 15 min.
Experiment [5] addresses Dual specificity protein phosphatase 6 (Homo sapiens) (UniProt Q16828). Described as above. To be noted: HeLa MKP-3 transfected, phospho-Erk imaging KS statistic; at 10 µM; stronger effect = higher value; cells stimulated with TPA for 15 min.
For experiment [6], the target named is Voltage-gated potassium channel subunit beta-2 (Rattus norvegicus) (UniProt P62483). The experiment can be described thus: KvBeta enzyme negative modulators, primary screen, biochemical, NADPH fluorescence (AID 622;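 active = fluorescence slope higher than the sample average by over 3 SD, cut at about -0.22 in these data, passing the limit was not always enough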;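 also: slope of raw intensity against log time taken from 70 to 1610 s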). To be noted: recombinant KvBeta, 4-cyanobenzaldehyde reduction, at 10 µM, stronger effect = higher value.
The target is the same in experiment [7]. Nature of the experiment: KvBeta positive modulators, primary screen, biochemical, NADPH fluorescence (AID 623;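 active = NADPH fluorescence slope more negative than the mean of all samples by about 3 SD, 99.7% confidence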;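 also: fluorescence intensity change per second fitted from 20 to 320 s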). To be noted: Recombinant KvBeta, NADPH fluorescence decrease slope, 10 min; at 10 µM; stronger effect = lower value.
Experiment [8] deals with Alpha-2C adrenergic receptor (Homo sapiens) (UniProt P18825). The experiment can be described thus: modulators of alpha2C/GIRK thallium flux, primary screen, cell-based, HEK293 alpha2C/GIRK1/2 (AID 624;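 active = fluorescence slope after compound addition differing from the mean of all screened samples at 99.7% confidence, in either direction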;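 also: slope of fluorescence ratio to pre-addition baseline per second over 15 to 24 s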). The note with it: thallium flux BTC fluorescence, at 10 µM, actives lie on both sides.
In experiment [9] the target is Muscarinic acetylcholine receptor M4 (Homo sapiens) (UniProt P08173). Nature of the experiment: compounds altering M4/GIRK thallium flux, either direction, primary screen, M4 allosteric agonist project, cell-based, HEK293 M4/GIRK, BTC-AM (AID 625;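 active = fluorescence slope after compound addition differing from the mean of all tested samples at 99.7% confidence, mostly higher but some lower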;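 also: thallium influx through GIRK channels coupled to M4 in HEK293 cells with BTC-AM dye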). The note with it: at 10 µM, actives lie on both sides.
Experiment [10] can be described thus: inhibitors of larval lipid processing in zebrafish, primary screen, whole organism, PED6 fluorescence, gall bladder and intestine (AID 686;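 active = a full or partial loss of lipid-probe fluorescence in the fish gall bladder, intestine or both, judged by eye; inactive = no fluorescence loss, or compound toxic to the fish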;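 also: larvae 5 to 7 days old with five fish per well; signal comes from phospholipase A2 cleavage of quenched PED6 carried via bile; overnight exposure to compound and PED6 before scoring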). To be noted: Zebrafish larvae PED6 lipid processing, fluorescence scoring; screened at 20 µM (by protocol).
Experiment [11] is described as follows: inhibitors of Chlamydomonas gravitaxis, primary screen, whole organism, Chlamydomonas reinhardtii, WT vs cilia-less mutant, absorbance, 96-well (AID 463189).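 Also: 0% = wild type cc124 cells in DMSO and 100% = ciliumless bld1 mutant cells.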 The note with it: OD600 absorbance, 2 days, at 10 µM, stronger effect = higher value.
Experiment [12] can be described thus: inhibitors of Sendai virus-induced IRF3 signaling, primary screen, TLR/RLR signaling modifier project, cell-based, Sendai virus stimulus, luciferase, 10K MLSCN set (AID 602276;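 active = inhibition at or above 50% at 10 µM; inactive = inhibition below 50%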;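 also: firefly luciferase from ISG56 promoter only with Renilla not read in this screen; 0% = Sendai virus plus DMSO and 100% = medium plus DMSO without virus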). To be noted: HEK293 RL24 IRF3 luciferase reporter, at 10 µM, stronger effect = higher value. Background: Reporter assays use an easily measured gene product as a stand-in for the process of interest.

A short description of experiment [13]: inhibitors of poly I:C-induced TLR3 signaling, primary screen, cell-based, poly I:C stimulus, luciferase, 10K MLSCN set (AID 602277;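 active = inhibition of the reporter signal at or above 50%; inactive = inhibition below 50%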). To be noted: HEK293-TLR3 RL24 IRF3 luciferase reporter, at 10 µM, stronger effect = higher value.
Setting [14] is: measured here: cell density z-score.
The mark [15] stands for this setting: measured here: nuclear c-Myc green intensity z-score.
Where [16] appears, read: measured here: nuclear pErk red intensity z-score, stronger effect = higher value.

“And” between values parts separate entries of the source, which are not always exact repeats. Identical values can stand only once. The source made the active and inactive calls.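 The calls were made as follows, unless noted: active = inhibition at or above 50% relative to wild type and mutant plate controls; inactive = inhibition below 50%.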

Voltage-gated potassium channel subunit beta-2 (Rattus norvegicus), sequence (P62483 whole entry, looked up): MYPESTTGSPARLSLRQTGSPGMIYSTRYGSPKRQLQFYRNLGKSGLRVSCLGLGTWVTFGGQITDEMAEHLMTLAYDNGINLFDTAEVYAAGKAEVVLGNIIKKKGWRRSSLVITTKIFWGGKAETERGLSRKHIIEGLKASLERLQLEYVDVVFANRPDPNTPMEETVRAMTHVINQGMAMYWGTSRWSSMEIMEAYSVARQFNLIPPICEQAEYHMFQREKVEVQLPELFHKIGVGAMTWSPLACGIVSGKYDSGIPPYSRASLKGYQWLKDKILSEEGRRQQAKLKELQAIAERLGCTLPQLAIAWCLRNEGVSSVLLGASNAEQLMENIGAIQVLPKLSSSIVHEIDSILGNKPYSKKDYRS
Alpha-2C adrenergic receptor (Homo sapiens), sequence (P18825 whole entry, looked up): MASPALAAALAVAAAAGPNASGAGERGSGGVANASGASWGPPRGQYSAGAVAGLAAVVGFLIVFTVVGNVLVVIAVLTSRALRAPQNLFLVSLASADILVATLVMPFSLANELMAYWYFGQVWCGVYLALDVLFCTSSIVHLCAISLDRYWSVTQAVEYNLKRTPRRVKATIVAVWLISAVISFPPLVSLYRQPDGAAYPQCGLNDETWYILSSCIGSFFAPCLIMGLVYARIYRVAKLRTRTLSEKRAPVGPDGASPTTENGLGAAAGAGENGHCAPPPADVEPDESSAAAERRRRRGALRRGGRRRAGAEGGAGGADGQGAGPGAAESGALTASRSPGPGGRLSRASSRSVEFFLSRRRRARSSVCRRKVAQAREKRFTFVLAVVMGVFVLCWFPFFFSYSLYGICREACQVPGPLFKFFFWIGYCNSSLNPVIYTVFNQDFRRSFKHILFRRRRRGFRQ
Muscarinic acetylcholine receptor M4 (Homo sapiens), sequence (P08173 whole entry, looked up): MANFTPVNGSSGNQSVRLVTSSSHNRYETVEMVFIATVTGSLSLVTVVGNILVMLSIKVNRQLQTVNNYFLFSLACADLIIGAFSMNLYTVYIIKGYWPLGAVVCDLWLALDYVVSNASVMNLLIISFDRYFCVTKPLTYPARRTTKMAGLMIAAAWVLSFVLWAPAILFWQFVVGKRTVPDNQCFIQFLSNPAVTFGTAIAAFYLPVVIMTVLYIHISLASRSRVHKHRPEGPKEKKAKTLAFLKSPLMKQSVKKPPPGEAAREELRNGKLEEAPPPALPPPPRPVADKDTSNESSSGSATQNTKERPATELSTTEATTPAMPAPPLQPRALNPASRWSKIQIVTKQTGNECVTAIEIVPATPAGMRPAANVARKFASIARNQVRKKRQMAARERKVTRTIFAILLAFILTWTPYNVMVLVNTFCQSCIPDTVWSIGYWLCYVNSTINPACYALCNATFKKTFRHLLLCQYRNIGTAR
Dual specificity protein phosphatase 6 (Homo sapiens), sequence (Q16828 whole entry, looked up): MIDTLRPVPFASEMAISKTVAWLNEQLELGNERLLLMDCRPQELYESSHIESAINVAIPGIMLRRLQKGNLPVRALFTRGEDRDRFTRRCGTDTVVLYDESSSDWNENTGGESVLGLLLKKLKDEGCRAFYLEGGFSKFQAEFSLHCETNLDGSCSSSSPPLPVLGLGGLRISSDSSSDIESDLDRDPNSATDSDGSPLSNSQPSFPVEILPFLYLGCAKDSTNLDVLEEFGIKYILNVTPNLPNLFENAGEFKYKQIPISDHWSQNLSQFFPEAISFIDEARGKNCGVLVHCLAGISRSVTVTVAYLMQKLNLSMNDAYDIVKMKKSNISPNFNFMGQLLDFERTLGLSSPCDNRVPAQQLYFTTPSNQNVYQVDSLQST

`CCOC(=O)c1ccc(N2C(=O)CC(Sc3nnc(C)s3)C2=O)cc1` (stereo not given): the cell count in [1] was 627. In addition, the inhibition (usually the change of the read-out against control, counted positive when it falls) in [1] is -1.6% (inactive); in experiment [3] it was -62.1% (inactive); in [5], -5.81% (inactive); in [11], 30.9% (inactive); in experiment [12] it was 1.68% (inactive); in [13], 7% (inactive). The inhibition of aggregation in [2] was -10.1% (inactive). Besides, the nuclei count in experiment [2] came to 98%; in experiment [3] it was 104%. The z-score in [4] (setting [14]) was 0.196; in experiment [4] (setting [15]) it was -1.44; in [4] (setting [16]), -0.8. The figures for the fluorescence slope in [6] and in [9] were -0.471 (inactive) and 0.00572 (inactive), respectively. In addition, the NADPH fluorescence slope in [7] is -1.4e-05 (inactive). The slope in experiment [8] was 0.0059 (inactive). Also, the outcome in experiment [10] was inactive.

On to `CC1(C2(O)CC(c3ccccc3)ON2)CCCCC1` (stereo not given), for which the cell count in [1] turned out to be 623. Further, the inhibition in [1] is 1.7% (inactive); in experiment [3], -10.4% (inactive); in experiment [5], -6.06% (inactive); in experiment [11], 9.38% (inactive); in experiment [12] it was 2.61% (inactive); in experiment [13] it was 4.59% (inactive). Moreover, the inhibition of aggregation in experiment [2] is 41.9% (inactive). Also, the results for the nuclei count in [2] and in experiment [3] were 65.3% and 105%, respectively. For the same compound, the z-score in [4] (setting [14]) was -1.89; in experiment [4] (setting [15]), -1.27; in [4] (setting [16]) it was 0.343. Also, the results for the fluorescence slope in [6] and in experiment [9] were -0.516 (inactive) and 0.00556 (inactive), respectively. Further, the NADPH fluorescence slope in experiment [7] was -7.6e-05 (inactive). In experiment [8], the slope was 0.0054 (inactive). Further, in [10], the call was inactive.

As to `CN1CCN2c3ccccc3Cc3ccccc3C2C1` (stereo not given), the cell count in experiment [1] was determined as 620. Besides, the inhibition in experiment [1] was 1.5% (inactive); in [3] it was -52% (inactive); in experiment [5] it was 19.2% (inactive); in experiment [11], 15.2% (inactive) and 10.4% (inactive); in experiment [12], 12.6% (inactive); in experiment [13] it was 45.7% (inactive). Also, the inhibition of aggregation in experiment [2] is 11.1% (inactive). Also, the nuclei count amounted to 113% in experiment [2] and 117% in [3]. The figures for the z-score in [4] (setting [14]), in experiment [4] (setting [15]) and in experiment [4] (setting [16]) were -0.186, -0.363 and -0.896, respectively. Besides, the fluorescence slope is -0.574 (inactive) in experiment [6] and 0.0128 (active) in experiment [9]. In experiment [7], the NADPH fluorescence slope is -3.8e-05 (inactive). Moreover, in experiment [8], the slope was 0.0196 (active). Also, in experiment [10], the compound was classed as inactive.

For `CS(=O)(=O)Nc1ccc([N+](=O)[O-])cc1Oc1ccccc1`, the cell count in experiment [1] was determined as 692. Moreover, the inhibition in experiment [1] is -0.7% (inactive); in [3] it was -24.1% (inactive); in [5] it was 11.3% (inactive); in experiment [11], 9.15% (inactive) and 12.1% (inactive); in experiment [12] it was 15% (inactive); in experiment [13], 15.8% (inactive). Besides, in [2], the inhibition of aggregation is 0% (inactive). Further, the nuclei count in [2] worked out at 95.3%; in experiment [3] it was 124%. Besides, the z-score in experiment [4] (setting [14]) is -0.515; in [4] (setting [15]), 1.09; in [4] (setting [16]), -0.635. Further, the values for the fluorescence slope in [6] and in experiment [9] were -0.557 (inactive) and 0.00499 (inactive), respectively. The NADPH fluorescence slope in [7] was -3.9e-05 (inactive). Also, the slope in experiment [8] is 0.00467 (inactive). Besides, in experiment [10], the outcome was “active; no signal in intestine only”.

Consider `O=C(O)CC1Sc2nc3ccccc3n2C1=O` (stereo not given), for which, in [1], the cell count turned out to be 532. In addition, the inhibition in experiment [1] was -9% (inactive); in experiment [3] it was -22.4% (inactive); in [5] it was 15.9% (inactive); in [11], 27.7% (inactive); in [12], 13.8% (inactive); in experiment [13] it was 12.9% (inactive). The inhibition of aggregation in experiment [2] was -11.5% (inactive). Further, the values for the nuclei count in [2] and in experiment [3] were 89% and 116%, respectively. Besides, the values for the z-score in experiment [4] (setting [14]), in experiment [4] (setting [15]) and in experiment [4] (setting [16]) were -0.312, -0.637 and -0.43, respectively. For the same compound, the fluorescence slope is -0.49 (inactive) in experiment [6] and 0.00487 (inactive) in experiment [9]. For the same compound, the NADPH fluorescence slope in experiment [7] was -1.3e-05 (inactive). For the same compound, the slope in experiment [8] is 0.00572 (inactive). For the same compound, the call in [10] was inactive.

Values taken from PubChem BioAssay.
